High-throughput results from PubChem BioAssay.
CYP2C9 inhib: blocks human cytochrome P450 2C9 | CYP2C9 Supersomes, luciferin-H conversion, luminescence | inhibition, % at 5 µM | AID 777 | P11712 | 96,000 compounds, 20% hits;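 active means blocking of liver enzyme CYP2C9 beyond about 50% at 5 µM, limit read from the data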
PLK1 inh: blocks human PLK1 kinase activity; recombinant PLK1 kinase, TR-FRET peptide phosphorylation; inhibition, % at 10 µM; 97,000 compounds, 0.53% hits; AID 619;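 active means inhibition of 50% or more in the single-concentration screen; inactive means inhibition below 50%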;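 further: 0% = DMSO max control and 100% = H-89 dihydrochloride min control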
Target sequence (P53350 whole entry, looked up): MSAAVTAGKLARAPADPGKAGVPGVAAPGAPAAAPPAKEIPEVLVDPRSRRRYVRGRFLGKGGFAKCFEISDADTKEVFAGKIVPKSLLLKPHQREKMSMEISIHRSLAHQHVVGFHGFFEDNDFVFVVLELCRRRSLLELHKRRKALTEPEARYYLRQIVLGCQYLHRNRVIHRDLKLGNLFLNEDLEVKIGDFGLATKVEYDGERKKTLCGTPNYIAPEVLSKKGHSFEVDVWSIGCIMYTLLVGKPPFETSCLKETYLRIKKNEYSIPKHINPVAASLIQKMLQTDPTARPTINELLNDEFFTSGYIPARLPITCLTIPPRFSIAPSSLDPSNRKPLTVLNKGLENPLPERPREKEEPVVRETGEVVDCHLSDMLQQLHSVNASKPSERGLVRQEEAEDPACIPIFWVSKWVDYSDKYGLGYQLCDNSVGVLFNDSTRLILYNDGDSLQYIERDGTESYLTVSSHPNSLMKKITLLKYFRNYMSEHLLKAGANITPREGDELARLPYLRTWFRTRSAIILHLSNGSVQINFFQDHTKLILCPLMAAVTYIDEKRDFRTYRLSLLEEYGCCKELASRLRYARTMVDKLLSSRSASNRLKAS
CYP2C19 activ: increases human CYP2C19 enzyme activity | P33261 | recombinant CYP2C19, luciferin-H EGE luminescence; hits give high values; 0 = fully inhibited enzyme, 1 = untreated enzyme | activation factor at 5 µM | 96,000 tested, under 10 active;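 active means activation factor of at least 2 at 5 µM in the primary screen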;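 further: 0 = wells with 2.5 mM tranylcypromine and 1 = vehicle-only wells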
CYP2C19 inhib: inhibitors of human CYP2C19 | P33261 | CYP2C19 Supersomes, luciferin-H EGE luminescence, 30 min | inhibition, % at 5 µM | 96,000 compounds, 21% hits | AID 778;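 active means CYP2C19 inhibition above a set limit at 5 µM in the primary screen, cut at about 50% in these data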;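 further: plate controls were negative control wells for no effect and 2.5 mM tranylcypromine positive control for full effect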
CYP2C9 act: CYP2C9 (human) activation; AID 1024; activation factor at 5 µM; 96,000 compounds, 1.4% hits; recombinant CYP2C9, luciferin-H conversion, luminescence; hits give high values; factor 1 = untreated enzyme, 0 = blocked; P11712;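 active means activation factor of 2 or more for CYP2C9 at a 5 µM dose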;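 further: 0 = sulfaphenazole-blocked wells and 1 = vehicle-only wells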
PLK1 PBD inh: Plk1 (human) PBD binding inhibition. P53350. Plk1 PBD phosphopeptide binding, fluorescence polarization. inhibition, %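 (tested at about 20 µM)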. 97,000 compounds, 0.13% hits. AID 693; in the data active means inhibition above about 34%, passing the limit was not always enough
Numbers without * were called inactive; nt = no result shown. Hits are enriched below; roughly 28% of the tested compounds scored in any of these assays.

SMILES	CYP2C9 inhib	PLK1 inh	CYP2C19 activ	CYP2C19 inhib	CYP2C9 act	PLK1 PBD inh
COc1ccc(OCC(=O)Nc2cccc(C(C)=O)c2)cc1	50.7*	-8.8	0.3	66.8*	0.5	-21.3
O=C(NCc1cccs1)c1cc2ccccc2o1	18.4	-9.5	0.4	56.3*	0.8	18.9
Cc1ccccc1C(=O)Nc1nc2n(n1)C(c1ccccc1)CC(=O)N2 (stereo not given)	9.8	-7.8	1.3	-31.4	0.9	18.5
COc1ccc(-c2nn(C)c(=O)c3ccccc23)cc1NS(C)(=O)=O	50.8*	3.9	0.5	46.9	0.5	11.3
N#CCCCSC1=C(C#N)C(c2ccccc2Cl)CC(=O)N1 (stereo not given)	34.6	nt	0.1	88.4*	0.7	nt
Cc1csc(NC(=O)c2c(-c3c(Cl)cccc3Cl)noc2C)n1	88.9*	2.4	0.2	83.4*	0.1	19.7
Cc1nc(SCC(=O)NCc2ccco2)c2c(C)c(C)sc2n1	19.8	-9.7	0.8	22.6	0.8	-2.5
O=C(CCN1CCc2ccccc2CC1)c1ccc2c(c1)OCCO2	71.1*	-18.2	0.4	55.0*	0.3	-8.0
CC1=C(C#N)CCC(=O)N1Cc1ccc(C)cc1	18.3	-0.3	0.4	60.8*	0.8	-46.2
O=C(NCc1cccnc1)c1ccc(CS(=O)(=O)c2ccc(Cl)cc2)o1	92.6*	-3.7	0	100.1*	0.1	-16.2
NC(=O)C1(N2CCCCC2)CCN(c2nc(-c3ccccc3)cs2)CC1	88.0*	-5.9	0	95.1*	0.1	-11.6
O=C(CSc1nc2ccc(Cl)cc2[nH]1)c1ccc2c(c1)OCO2	65.9*	3.1	0.7	26.1	0.3	-18.8
O=C(NCc1cccnc1)C1CCCN(S(=O)(=O)c2ccccc2)C1 (stereo not given)	82.7*	-7.2	0.1	87.2*	0.2	5.7
CC(=O)Nc1ccc(OCC(O)CN2CCN(c3ccc(Cl)cc3)CC2)cc1 (stereo not given)	nt	-2.0	nt	nt	nt	-11.7
COc1nc(-c2ccccc2)ccc1-c1noc(COc2ccccc2)n1	47.6	0.8	0.7	28.0	0.5	-0.8
Cc1cc(C)cc(NC(=S)NCc2ccc3c(c2)OCO3)c1	nt	2.8	nt	nt	nt	-8.0
COc1ccccc1NC(=O)C1CCCCN1S(=O)(=O)c1ccc(F)cc1 (stereo not given)	-169.2	-11.9	0.6	40.8	2.7*	3.9
CC(C)C12CN3CC(C(C)C)(CN(C1)C3c1ccccc1)C2O (stereo not given)	-3.9	-13.9	1.1	-11.4	1	14.0
CC1CCCC(C)N1C(=O)CSc1nnc(CSc2ncccn2)n1C (stereo not given)	-7.7	nt	1	-0.3	1.1	nt
CCOc1ccc(N2C(=O)/C(=C/c3cccs3)N(CC(=O)OC)C2=S)cc1	-2.4	-8.6	0.8	22.0	1	19.2
Cn1c(N2CCOCC2)c(/C=N/OC(=O)c2ccc(F)cc2)c2ccccc21	55.8*	-3.7	0.9	14.8	0.4	-19.1
O=C1c2ccccc2C(Nc2ccc3c(c2)OCCO3)N1Cc1ccccc1 (stereo not given)	98.3*	-4.7	0	98.6*	0	-19.9
O=C(NCc1ccccc1)c1c(O)c2cccc3c2n(c1=O)CCC3	8.0	-13.0	0.7	27.2	0.9	-11.9
CCn1c(SCC(=O)NC2CCCC2)nnc1-c1c[nH]c2ccccc12	78.5*	10.7	0.6	41.9	0.2	-19.6
CC(C)c1ccc(NC(=S)NCc2cccs2)cc1	31.9	-2.6	0.6	42.0	0.7	-4.0
SMILES	CYP2C9 inhib	PLK1 inh	CYP2C19 activ	CYP2C19 inhib	CYP2C9 act	PLK1 PBD inh
O=c1[nH]c2cccnc2n1Cc1ccco1	-14.0	-17.4	1.2	-16.7	1.1	-5.4
COc1ccc(C(=O)Nc2nncs2)cc1S(=O)(=O)N1CC(c2ccccc2)CC1=O (stereo not given)	84.2*	-13.6	1	-0.5	0.2	3.5
CC(C)Oc1ccc(N2CC(C(=O)Nc3ccc(N4CCOCC4)cc3)CC2=O)cc1 (stereo not given)	nt	-4.7	nt	nt	nt	-0.3
COc1ccc(C2(O)CC3CCC(C2)N3c2nc(C)cc(C)c2C#N)cc1 (stereo not given)	58.7*	-1.6	0.6	41.2	0.4	-7.9
CCOc1ccc(NC2=C(Cl)C(=O)N(Cc3ccccc3)C2=O)cc1	4.9	-6.7	1	-2.2	1	3.9
CCOC(=O)c1sc(NC(=O)COC(=O)c2ccco2)nc1C	20.0	3.4	1	-0.8	0.8	16.4
CC(C)(C)c1nn(-c2ccccc2)c2[nH]c(=O)c(CNCc3ccc4c(c3)OCO4)cc12	-30.3	-1.9	0.9	13.1	1.3	6.6
O=S(=O)(CCN(CCS(=O)(=O)C(F)(F)F)CC1CCCO1)C(F)(F)F (stereo not given)	-9.1	6.8	1	3.2	1.1	-1.9
O=C(CCC(=O)N(c1ccccc1)C(C(=O)NC1CCCC1)c1ccncc1)Nc1cccnc1 (stereo not given)	46.1	-6.9	0.3	70.1*	0.5	-6.8
O=c1[nH]c(=O)n(C2CCCO2)cc1Br (stereo not given)	2.3	-7.8	1	-2.4	1	0.6
CCOC(=O)C(C(C)=O)C(c1ccc(OCCC(C)C)cc1)C(C(C)=O)C(=O)OCC (stereo not given)	nt	-8.3	nt	nt	nt	14.4
Cc1cc(C)cc(C(=O)O/N=C(\N)c2ccc(Br)cc2)c1	-247.1	-6.9	1.1	-13.3	3.5*	23.1
CCCC(=O)Nc1c2c(nn1-c1ccc(OC)cc1)CS(=O)(=O)C2	4.6	-12.3	1.1	-9.9	1	-4.2
O=C(c1ccc(S(=O)(=O)Nc2ccccc2)cc1)N1CCOCC1	7.9	-4.2	0.8	19.4	0.9	3.9
Cc1ccccc1-c1nn2c(-c3ccccc3)nnc2s1	55.5*	nt	0.1	87.3*	0.4	nt
CC(C)NC(=O)CSc1nnc2sc3ccccc3n12	-62.5	0.1	0.9	12.7	1.6	-5.2
COc1cc2[nH]c(=O)n(Cc3ccccc3Cl)c(=O)c2cc1OC	28.2	-17.2	0.8	16.3	0.7	-2.6
Fc1ccccc1CNc1cc(Cl)cc(Cl)c1	nt	-10.1	nt	nt	nt	-17.8
O=c1[nH]c(=O)n(Cc2ccco2)c2c1C(C(F)(F)F)(C(F)(F)F)N=C(C1CCCCC1)N2	2.9	-16.0	0.9	10.0	1	-4.0
